Data reported in PubChem BioAssay AID2073 (Sanford-Burnham Center for Chemical Genomics, 2009).
Screen size: about 290,000 compounds; about 570 (0.2%) were called active. Not shown: some 1% with an inconclusive outcome. Rule as the data show it: active = inhibition mostly above about 51% (no sharp cut-off); inconclusive = no clear call, values can overlap the other calls; inactive = mostly below about 53%. The full list was thinned out, with actives kept by preference.

Target: Voltage-dependent N-type calcium channel subunit alpha-1B (Homo sapiens) (UniProt Q00975)
Sequence (Q00975 whole entry, looked up): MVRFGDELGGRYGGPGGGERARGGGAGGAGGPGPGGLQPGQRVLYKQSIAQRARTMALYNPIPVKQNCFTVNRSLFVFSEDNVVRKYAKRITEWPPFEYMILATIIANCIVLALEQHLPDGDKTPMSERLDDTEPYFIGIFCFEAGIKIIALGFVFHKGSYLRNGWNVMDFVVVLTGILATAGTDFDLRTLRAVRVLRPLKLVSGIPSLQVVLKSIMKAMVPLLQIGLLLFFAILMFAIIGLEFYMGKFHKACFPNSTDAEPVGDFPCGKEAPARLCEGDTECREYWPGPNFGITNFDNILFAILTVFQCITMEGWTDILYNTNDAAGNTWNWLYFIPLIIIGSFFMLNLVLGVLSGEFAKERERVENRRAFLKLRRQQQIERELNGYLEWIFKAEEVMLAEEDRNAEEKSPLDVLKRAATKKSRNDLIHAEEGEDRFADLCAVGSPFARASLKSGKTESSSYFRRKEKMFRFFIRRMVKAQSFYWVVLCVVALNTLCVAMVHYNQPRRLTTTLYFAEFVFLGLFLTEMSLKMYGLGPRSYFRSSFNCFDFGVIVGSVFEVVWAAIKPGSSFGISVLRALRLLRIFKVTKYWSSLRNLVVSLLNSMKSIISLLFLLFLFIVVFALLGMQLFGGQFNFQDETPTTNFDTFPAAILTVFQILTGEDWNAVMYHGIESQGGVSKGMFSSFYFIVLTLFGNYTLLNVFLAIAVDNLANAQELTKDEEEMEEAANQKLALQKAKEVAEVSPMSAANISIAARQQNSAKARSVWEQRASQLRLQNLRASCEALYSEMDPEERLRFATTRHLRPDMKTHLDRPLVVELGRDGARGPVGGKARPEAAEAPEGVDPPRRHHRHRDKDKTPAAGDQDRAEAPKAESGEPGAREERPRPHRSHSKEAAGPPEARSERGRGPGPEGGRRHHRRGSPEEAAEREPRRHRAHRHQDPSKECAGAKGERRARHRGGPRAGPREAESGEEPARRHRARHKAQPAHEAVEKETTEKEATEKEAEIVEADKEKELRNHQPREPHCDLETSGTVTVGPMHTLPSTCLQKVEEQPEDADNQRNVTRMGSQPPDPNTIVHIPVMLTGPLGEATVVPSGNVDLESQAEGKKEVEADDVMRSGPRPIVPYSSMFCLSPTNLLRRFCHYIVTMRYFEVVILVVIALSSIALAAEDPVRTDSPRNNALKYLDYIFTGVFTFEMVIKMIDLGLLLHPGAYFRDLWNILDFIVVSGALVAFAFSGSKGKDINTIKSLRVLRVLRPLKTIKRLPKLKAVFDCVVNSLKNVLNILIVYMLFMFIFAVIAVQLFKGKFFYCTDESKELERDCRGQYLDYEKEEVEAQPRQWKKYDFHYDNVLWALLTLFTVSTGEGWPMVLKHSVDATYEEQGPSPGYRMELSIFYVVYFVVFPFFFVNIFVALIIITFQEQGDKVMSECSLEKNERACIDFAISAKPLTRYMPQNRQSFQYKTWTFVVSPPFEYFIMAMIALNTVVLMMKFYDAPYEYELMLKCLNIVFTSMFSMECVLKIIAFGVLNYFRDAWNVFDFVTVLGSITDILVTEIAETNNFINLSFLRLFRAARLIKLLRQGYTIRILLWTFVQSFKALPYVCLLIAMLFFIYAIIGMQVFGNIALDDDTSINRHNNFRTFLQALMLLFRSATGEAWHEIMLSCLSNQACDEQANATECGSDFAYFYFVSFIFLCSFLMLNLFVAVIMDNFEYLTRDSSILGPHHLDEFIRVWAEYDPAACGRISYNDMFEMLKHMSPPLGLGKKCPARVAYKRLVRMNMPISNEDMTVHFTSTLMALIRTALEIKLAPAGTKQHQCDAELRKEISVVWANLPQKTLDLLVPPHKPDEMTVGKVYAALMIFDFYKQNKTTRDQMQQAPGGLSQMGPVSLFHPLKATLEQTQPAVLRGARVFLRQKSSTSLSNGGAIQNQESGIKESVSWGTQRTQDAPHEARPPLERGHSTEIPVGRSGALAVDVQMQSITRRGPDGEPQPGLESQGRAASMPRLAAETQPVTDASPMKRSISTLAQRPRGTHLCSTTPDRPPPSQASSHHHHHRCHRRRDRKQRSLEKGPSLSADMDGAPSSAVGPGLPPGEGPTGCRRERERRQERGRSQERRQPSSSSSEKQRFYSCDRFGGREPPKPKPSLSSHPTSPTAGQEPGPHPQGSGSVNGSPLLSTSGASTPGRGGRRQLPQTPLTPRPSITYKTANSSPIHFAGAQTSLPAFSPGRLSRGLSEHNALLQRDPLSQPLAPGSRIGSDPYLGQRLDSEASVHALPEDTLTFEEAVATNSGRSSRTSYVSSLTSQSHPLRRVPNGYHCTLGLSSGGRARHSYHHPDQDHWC
Test: disruptors of CaV2.2 binding to Mint1 – biochemical, HTRF (AID 2073)
Conditions: HTRF protein-protein interaction, Mint1-CaV2.2, at 20 µM, stronger effect = higher value
[1] = measured here: average of repeat tests

## O=C(O)CCn1cc(C=C2C(=O)NC(=S)NC2=O)c(-c2cccc(Br)c2)n1
  inhibition: 75.7% (active)

## COc1c(C=C2C(=O)NC(=O)NC2=O)c(CCN(C)C(=O)c2ccccc2)cc2c1OCO2
  inhibition: 15.8% (inactive)

## O=C1C2(c3ccccc3)CN3CN(C2)CC1(c1ccccc1)C3
  inhibition: -5.2% (inactive)

## O=C1/C(=C\c2ccc([N+](=O)[O-])cc2)N2CCC1CC2
  inhibition: -2.4% (inactive)

## CN1CCN(C(=O)Cc2ccccc2)CC1
  inhibition: 5.6% (inactive)

## O=[As](O)(O)c1ccc(N=Nc2ccc(O)cc2)cc1
  inhibition: 15.6% (inactive)

## N#CC(C#N)=Cc1ccc(C=C(C#N)C#N)cc1
  inhibition: 19.1% (inactive)

## CC(C)n1c(=O)c(C=Nc2ccc(F)cc2)c(O)n(Cc2ccco2)c1=O
  inhibition: 14.1% (inactive)

## Cc1cc(C=C2C(=O)NC(=S)NC2=O)c(C)n1-c1ccc2c(c1)OCO2
  inhibition: 53.2% (active)

## C=Cn1ccnc1P(=S)(c1ccc(Cl)cc1)c1nccn1C=C
  inhibition: 4.2% (inactive)

## CCCCC/C=C\C/C=C\C/C=C\C/C=C\CCCC(=O)Nc1ccc(O)cc1
  inhibition: 51% (active)

## O=C(O)CCn1cc(C=C2C(=O)NC(=O)NC2=O)c(-c2ccc(Br)cc2)n1
  inhibition: 11.7% (inactive)

## CCc1ccc(/C=C(/C#N)C(N)=S)cc1
  inhibition: 84.5% (active)

## Cc1oc(-c2ccccc2)nc1CN1C(=O)CN=C(c2ccccc2)c2ccccc21
  inhibition: -1.1% (inactive)

## CNC(=S)N(C)CCc1cc2c(c(OC)c1C=C1C(=O)NC(=O)NC1=O)OCO2
  inhibition: 50.6% (active)

## COc1cc(Br)c(CNCCc2ccc3c(c2)OCO3)cc1OC
  inhibition: -3.9% (inactive)

## CCC(=O)Nc1ccccc1
  inhibition: -4.1% (inactive)

## CSc1nc(N)c(N=Nc2ccc([As](=O)(O)O)cc2)c(=O)[nH]1
  inhibition: 58.9% (active)

## COc1ccc(-n2c(/C=C/c3ccc(O)c(O)c3)nc3ccccc3c2=O)cc1
  inhibition: 40.5% (inactive)

## O=C(Cc1ccc(Br)cc1)N1CCN(Cc2ccccc2)CC1
  inhibition: 9.2% (inactive)

## COc1cccc(-n2c(/C=C/c3ccc(O)c(O)c3)nc3ccccc3c2=O)c1
  inhibition: 62.6% (active)

## CC(C)[C@H]1C(=O)N2CCC[C@H]2[C@]2(O)O[C@](NC(=O)[C@@H]3C=C4c5cccc6[nH]cc(c56)C[C@H]4N(C)C3)(C(C)C)C(=O)N12
  inhibition: 69.1% (inactive)
[1]
  inhibition: 26.9%

## CC(C)[C@@]1(NC(=O)[C@@H]2C=C3c4cccc5[nH]cc(c45)C[C@H]3N(C)C2)O[C@@]2(O)[C@@H]3CCCN3C(=O)[C@H](Cc3ccccc3)N2C1=O
  inhibition: 66.3% (active)

## CC(C)n1c(=O)c(C=Nc2ccc(Br)cc2)c(O)n(Cc2ccco2)c1=O
  inhibition: 59.1% (active)

## COc1ccc(Cl)cc1N=Cc1c(O)n(C)c(=O)n(C)c1=O
  inhibition: 15.7% (inactive)

## CN(C)C(=S)SSC(=S)N(C)C
  inhibition: 78% (active)

## Cc1ccc(NC(=O)c2cn(CCC#N)nc2-c2ccc3c(c2)OCCO3)c([N+](=O)[O-])c1
  inhibition: -4.2% (inactive)

## Cc1cc(C=C2C(=O)NC(=O)NC2=O)c(C)n1-c1ccc2c(c1)OCO2
  inhibition: 16.8% (inactive)

## COc1ccc(CC[n+]2cc(/N=C(\C)[O-])on2)cc1OC
  inhibition: 11.6% (inactive)

## Cc1c(C=C2C(=O)N(C)C(=S)N(C)C2=O)c2ccccc2n1CC(=O)NCC1CCCO1 (stereo not drawn)
  inhibition: -5.7% (inactive)

## Cc1cc(/C=C2\C(=O)NC(=O)N(C)C2=O)c(C)n1-c1ccc2c(c1)OCO2
  inhibition: 0.4% (inactive)

## CN(C)P1(N(C)C)=NC(C(F)(F)F)=NC(C(F)(F)F)=N1
  inhibition: 2.9% (inactive)

## NP(=O)(OCCCc1ccccc1)Oc1ccc(Cl)cc1 (stereo not drawn)
  inhibition: 2.9% (inactive)

## CCCCCCn1c(O)c(C=NCCN2CCOCC2)c(=O)[nH]c1=O
  inhibition: -1.8% (inactive)

## O=C(CN1CC(c2ccccc2)CC1=O)NCc1ccc(F)cc1 (stereo not drawn)
  inhibition: -3.7% (inactive)

## O=C(O)CCn1cc(C=C2C(=O)NC(=O)NC2=O)c(-c2cc3ccccc3oc2=O)n1
  inhibition: 42.3% (inactive)

## O=C1NC(=O)C(CCc2ccncc2)(CCc2ccccn2)C(=O)N1c1ccc(Br)cc1 (stereo not drawn)
  inhibition: 16.2% (inactive)

## CCOP(=O)(OCC)/C(C#N)=C/c1ccc(Br)cc1
  inhibition: 3.7% (inactive)

## C=CCN1C(=O)/C(=C/c2cccs2)C(=O)NC1=S
  inhibition: -17.9% (inactive)

## O=c1[nH]c(=S)n(-c2ccccc2Cl)c(O)c1C=NCCN1CCNCC1
  inhibition: -0.4% (inactive)

## O=C1NC(=O)N(Cc2ccc(F)cc2)C(=O)/C1=C/c1cccs1
  inhibition: 29.5% (inactive)

## C[n+]1ccc(-c2ccncc2)cc1
  inhibition: 6.3% (inactive)

## CNC(=S)N(C)CCc1cc2c(c(OC)c1/C=C1/C(=O)NC(=O)N(C)C1=O)OCO2
  inhibition: 6.3% (inactive)

## CN1C(=O)C(=Cc2ccc(OCCN(C)c3ccccn3)cc2)C(=O)N(C)C1=O
  inhibition: 3.3% (inactive)

## CC(=O)N1CCN(Cc2ccc(Cl)nc2)CC1
  inhibition: 5.2% (inactive)

## CC(C)C[C@H]1C(=O)N2CCCC2[C@]2(O)O[C@](NC(=O)[C@@H]3C=C4c5cccc6[nH]cc(c56)CC4N(C)C3)(C(C)C)C(=O)N12 (stereo partly drawn)
  inhibition: 67.7% (inactive)
[1]
  inhibition: 31.4%

## COc1ccc(N=Nc2c(O)[nH]c(=S)[nH]c2=O)cc1
  inhibition: -13.3% (inactive)

## CCc1ccc(N2C(=O)NC(=O)/C(=C/c3cccn3CCOc3ccc(C)cc3)C2=O)cc1
  inhibition: 17.5% (inactive)

## O=C1CC(=O)N(c2cccc(Br)c2)C(=O)N1
  inhibition: 3.7% (inactive)

## CC(C)CC(NC(=O)C1CCCCC1)C(=O)N1CCC2(CC1)OCCO2 (stereo not drawn)
  inhibition: -0.4% (inactive)

## CC(C)n1c(=O)c(C=Nc2ccc(Cl)cc2)c(O)n(Cc2ccco2)c1=O
  inhibition: 63.2% (inactive)
[1]
  inhibition: 17.6%

## O=c1c2ccccc2nc(/C=C/c2ccc(O)c(O)c2)n1-c1ccccc1
  inhibition: 33.3% (inactive)

## CCN(CC)C(=O)c1ccc(NC(=O)CCCSc2ccccc2)cc1
  inhibition: -3.4% (inactive)

## O=C1NC(=S)N(Cc2ccco2)C(=O)/C1=C\c1cccs1
  inhibition: 76.9% (active)

## COc1cc2c(c(OC)c1)C(=O)OC(C)CCCC(=O)CCCCC2 (stereo not drawn)
  inhibition: 7.1% (inactive)
